High-throughput results as filed in PubChem.
HTT promoter inh = inhibitors of huntingtin promoter activity; HEK293 HTT promoter firefly luciferase reporter, 24 h; Potency, µM (top dose mostly 57.5 µM), for inactives: at the top dose activity change, negative = inhibition, hits mostly inhibitors; actives 0.93% (n = 48,000); also: potency is read from the fitted curve at half-maximal effect; nearly all actives have a fitted effect of over 50% in size
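HEK293 Fluc reporter, 2,500 cells/well, 24 h pre-culture; cpds up to 57.5 uM final, 24 h 37 degrees C; Dual-Glo, 10 min RT; normalized vehicle = 0%, zero RLU = -100%.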
FH mod = Identification of activators of human fumarate hydratase by quantitative high-throughput screening. actives 0.22% (n = 54,000). Potency, µM (doses to about 79.9 µM), without a hit: at the top dose activity change, negative = inhibition, hits mostly inhibitors. Fumarate hydratase, mitochondrial (Homo sapiens), P07954. FH coupled MDH/diaphorase resazurin fluorescence, 15 min. AID 1347055, 2019; also: potency is read from the fitted curve at half-maximal effect; % is scaled to controls: 0 for no effect and ±100 for the full control effect; the screen sought activators but most active calls are inhibition curves; nearly all actives have a fitted effect of over 45% in size
DRV1 agonist = activates human resolvin D1 receptor GPR32; actives 2.5% (n = 48,000); O75388; CHO-K1 GPR32 beta-arrestin PathHunter luminescence, 90 min; zero percent set by DMSO-only wells; AID 1346428; activation, % at 76.9 µM;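 active = activation of at least 60% and not above a set upper limit, about 1 call in 100 departs from these limits; inconclusive = activation of 40% to 60%, or above that upper limit; inactive = activation under 40%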; also: 0% is about no effect
Target sequence (O75388 whole entry, looked up): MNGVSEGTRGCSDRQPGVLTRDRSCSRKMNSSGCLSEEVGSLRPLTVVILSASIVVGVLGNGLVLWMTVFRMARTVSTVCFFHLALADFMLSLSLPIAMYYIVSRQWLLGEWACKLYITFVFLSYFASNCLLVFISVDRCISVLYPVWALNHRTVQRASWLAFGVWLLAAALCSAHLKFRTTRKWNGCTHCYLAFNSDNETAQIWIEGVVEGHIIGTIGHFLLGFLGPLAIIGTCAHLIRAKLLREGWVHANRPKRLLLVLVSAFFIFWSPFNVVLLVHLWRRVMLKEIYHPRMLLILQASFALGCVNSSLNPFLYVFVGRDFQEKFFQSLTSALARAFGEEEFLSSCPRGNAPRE
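Step 1: seed CHO-K1 GPR32 beta-arrestin cells, 2,500/well, overnight at 37 °C. Step 2: add compounds, 90 min at 37 °C. Step 3: detection reagent, 1 h ambient, then luminescence.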
GALC G270D up = enhancers of human galactocerebrosidase G270D mutant activity in cells; AID 1159614; actives 0.1% (n = 45,000); P54803; Potency, µM (series often up to 57.5 µM), hits mostly activators; 145M-Twi-hGALC-G270D cells (Twitcher mouse brain line with human GALC G270D), HMU-beta-Gal fluorescence, 48 h; also: potency is read from the fitted curve at half-maximal effect; 0% is about no effect; nearly all actives have a fitted effect of over 65% in size
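Live 145M-Twi cells (Twitcher mouse brain-derived, GALC-null) stably expressing human GALC-G270D, with a wild-type GALC line, were compound-treated. Residual GALC activity was then read as fluorescence from 0.1 mM final HMU-β-gal at pH 5.2; higher signal means activation.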
B2AR arrestin ag = ADRB2 beta-arrestin recruitment. P07550. HTLA Tango cells, beta-arrestin recruitment, luciferase luminescence, 18 h. Potency, µM (doses to about 46.1 µM), actives largely listed as activators. 44,000 tested, under 10 active. AID 1347077;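 also: potency is read from the fitted curve at half-maximal effect; 0% = DMSO and full agonism = EC100 isoproterenol or metaproterenol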
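Tango cells expressing recombinant beta2-AR and beta-arrestin were treated with compounds (up to 46 microM titration) in DMEM with 1% FBS for 18 hr at 37 degrees C. Beta-arrestin recruitment drove tTA-dependent luciferase, read by luminescence; curves were fitted and classed.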
HTT-AS promoter = activators of huntingtin-antisense promoter activity; HEK293 HTT-AS promoter firefly luciferase reporter, 24 h; response scale: percent change from vehicle, -100% = no light; Potency, µM (top dose mostly 57.5 µM), for inactives: at the highest dose activity change, positive = activation, usual class: activators; actives 0.24% (n = 48,000); AID 1508624; also: potency is read from the fitted curve at half-maximal effect; nearly all actives have a fitted effect of over 55% in size
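HEK293 Fluc reporter, 2,500 cells/well, 24 h pre-culture; cpds up to 57.5 uM final, 24 h 37 degrees C; Dual-Glo, 10 min RT; normalized vehicle = 0%, zero RLU = -100%.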
* = called active by the depositor; i = inactive; ? = inconclusive; · = not tested or not shown; ! = a repeat was not active; [ ] = dose if it differs, or a comment. Only some compounds are listed: those with a hit (about 3.7% of all), similar ones and a draw of the others. Unless noted, calls follow the shape of the dose curve; as a rule, active = well fitted curve in the direction sought with a large enough effect; inconclusive = small, poorly fitted or top-dose-only effect, or another doubt; inactive = no such curve, though single readings can be large; an effect the other way counts as inactive or inconclusive.

SMILES	HTT promoter inh	FH mod	DRV1 agonist	GALC G270D up	B2AR arrestin ag	HTT-AS promoter
Cc1ccc(C)c(S(=O)(=O)NCCc2csc(-c3ccc(Cl)cc3)n2)c1	?	?	73.6*	i	i	-35.9%
Nc1c(S(=O)(=O)O)cc(Nc2ccc(Nc3nc(Cl)nc(Nc4ccc(S(=O)(=O)O)cc4)n3)c(S(=O)(=O)O)c2)c2c1C(=O)c1ccccc1C2=O	·	5.01µM*	-54.7	·	·	·
CCOC(=O)CSc1nc2ccc(NC(=O)c3cccc(F)c3)cc2s1	-12.8%	-18.5%	72.6*	i	i	?
CCOc1ccc(NC(=O)c2c(NC(=O)c3ccncc3)sc3c2CCC(C(C)(C)C)C3)cc1 (stereo unspecified)	-16.0%[11.5 µM]	-33.3%	5.5	i	i	11.0%[11.5 µM]
Cc1ccc(-n2ncc3c(Nc4cccc(C)c4)ncnc32)cc1	66.6%	-18.3%	?	i	i	?
CCCCn1c(=N)n(CCOc2ccccc2OC)c2ccccc21	?	-3.8%	64.5*	i	i	-34.6%
COc1ccnc2[nH]cc(C(=O)C(=O)N3CCN(C(=O)c4ccccc4)CC3C)c12 (stereo unspecified)	·	3.2%	·	·	·	·
O=C(CCNS(=O)(=O)c1ccc(Br)s1)Nc1ccc(Br)cc1	-7.0%	-9.2%	88.6*	i	i	-8.9%
CN1C(=O)C(C)(C)c2cc(S(=O)(=O)NCc3ccc(C(=O)Nc4ccc(Cl)cc4)cc3)ccc21	17.8µM*	-13.4%	12.6	i	i	-60.3%
C/C1=C\CC[C@]2(C)O[C@H]2C(=O)c2c(C)coc2C1	·	-6.4%	·	·	·	·
CC(=O)O[C@@H]1C[C@@]23C[C@@]24CC[C@H](O[C@@H]2OC[C@H](O)[C@H](O)[C@H]2O)C(C)(C)[C@@H]4CC[C@H]3[C@]2(C)[C@@H](O)C34O[C@H](C[C@@H](C)[C@@H]3[C@@]12C)[C@@H](C(C)(C)O)O4	·	-1.1%	·	·	·	·
CC(C)C[C@H](NC(=O)CNC(=O)c1cc(Cl)ccc1Cl)B1OC(=O)CC(CC(=O)O)(C(=O)O)O1 (stereo partly specified)	?	-4.6%[53.3 µM]	·	·	·	-46.8%
CC1=C(C(=O)OC2CCCCCC2)C(c2ccccc2Cl)CC(=O)N1 (stereo unspecified)	?	0.2%	-8.1	i	i	-32.9%
Cc1ccc(OCC(=O)Nc2nnc(SCc3cc(=O)c4ccccc4[nH]3)s2)cc1C	6.9%	-9.0%	33.7	i	i	-13.3%
CC(C)c1ccc(C2Sc3ccccc3NC3=C2C(=O)c2ccccc23)cc1 (stereo unspecified)	12.6µM*	?	-59.6	i	i	-79.8%
CO[C@@]1(NC(=O)CSCC#N)C(=O)N2C(C(=O)O)=C(CSc3nnnn3C)CS[C@@H]21	12.4%	3.1%[53.3 µM]	64.0*!	i	·	-0.6%
CC(=O)SCC(=O)c1ccc(NS(=O)(=O)c2ccc(OCCCN(C)C)cc2)nc1	·	1.4%	·	·	·	·
COc1ccc(C(=O)Nc2ccc(S(=O)(=O)N(Cc3ccccc3)c3ccccc3)cc2)cc1	5.01µM*	3.5%	-0.5	i	i	-38.1%
O=C(Nc1ccc(Br)cc1)c1ccc(Br)c(S(=O)(=O)N2CCCCC2)c1	12.6µM*	-15.2%	24.4	i	i	-26.3%
CCc1ccccc1NS(=O)(=O)c1ccc2[nH]cc(C(=O)NC3CCCC3)c(=O)c2c1	-22.4%	?	106.5*	i	i	-36.4%
CCC1CCc2nc3sc(C(=O)Nc4cccc(F)c4)c(N)c3cc2C1 (stereo unspecified)	8.3%	14.0%	14.4	i	i	2.9%
O=C(O)COc1ccccc1C1Nc2ccccc2-c2nnc(SCc3ccc(Cl)cc3)nc2O1 (stereo unspecified)	-23.9%	-17.2%	107.9*	i	i	-18.4%
O=C(Nc1cc(Cl)cc(Cl)c1)c1ccc(F)c(S(=O)(=O)NC2CCCCC2)c1	?	-20.8%	68.5*	i	i	-36.3%
CCOc1ccc(-c2cc(CCCC(=O)NCCc3cc(OC)c(OC)c(OC)c3)no2)cc1	15.8µM*	-0.8%	72.4*	i	i	-78.8%
Fc1cccc(Cl)c1CNc1n[nH]c(-c2ccco2)n1	47.0%	1.1%	8.1	i	i	5.01µM*
SMILES	HTT promoter inh	FH mod	DRV1 agonist	GALC G270D up	B2AR arrestin ag	HTT-AS promoter
Cc1ccc(CNC(=O)c2ccc(-c3nc(CS(=O)(=O)c4ccc(C)cc4)c(C)o3)cc2)cc1	-20.8%	?	109.8*	?	i	-16.2%
CCOc1ccc(NC(=O)c2ncn(-c3ccccc3)n2)cc1	36.0%	-3.5%	12.2	i	i	8.91µM*
CC(=O)Nc1ccc(-c2nnc(SCC(=O)c3ccc([N+](=O)[O-])cc3)o2)cc1	-14.8%	-10.1%	64.0*	i	i	5.7%
COc1cc2nc(NC(=O)c3ccc(S(=O)(=O)N4CCc5ccccc54)cc3)sc2cc1OC	12.6µM*	-7.2%	-62.4	i	i	-40.9%
CCOC(=O)c1oc2c(c1C)-c1nn(Cc3ccc(Cl)cc3)cc1CC2	?	31.6µM*[activator]	-41.2	i	i	-37.8%
CC(=O)c1ccc(N2CCN(C(=O)C3CCN(S(=O)(=O)c4ccc(Br)s4)CC3)CC2)cc1	?	-23.8%	86.5*	i	i	-39.7%
Cc1cccc(NC(=O)c2oc3c(c2C)-c2[nH]ncc2CC3)c1C	36.6%	-20.2%	4.1	i	i	?
COC(C)(C)CCn1nc(Nc2c(C)cccc2C)c2cnc(Nc3ccc(OCCN4CCCC4)c(F)c3)nc21	·	-13.2%	·	·	·	·
COc1ccc(NC(=O)Cn2cnc3ccc(S(=O)(=O)N4CCC(C)CC4)cc3c2=O)cc1OC	-21.5%	-16.0%	112.9*	i	i	-28.8%
CCOc1ccccc1CN1CCc2nc(N3CCN(c4ccccc4F)CC3)ncc2C1	14.1µM*	-5.4%	-59.9	i	i	-51.4%
Cc1cccc(NC(=O)CSc2nc3ccc(NC(=O)c4ccccc4)cc3s2)c1	-11.4%	2.7%	60.2*	i	i	-17.6%
COc1cc(/C=C/C(=O)O[C@@H]2O[C@H](CO)[C@@H](O)[C@H](O)[C@H]2O)ccc1O	·	-8.6%[53.3 µM]	·	·	·	·
